Results published in PubChem BioAssay (NCATS).
Results filed as inconclusive are left out. Active and inactive are the calls of the source. The call rests on the fitted dose curve; in most records, active means well fitted inhibition curve with a large enough effect in the main read-out, with a control signal flat (not every such curve was filed as active); inconclusive means small, poorly fitted or top-dose-only effect, or effect the other way, or a change in a side signal; inactive means no such curve, though single readings can be large or run the other way.

Assay: Nrf2 qHTS screen for inhibitors: Validation (AID 493153);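 on activity change, negative = inhibition: A549 cells with ARE-driven firefly luciferase reporter reporting Nrf2 activity; % of control where 0% means no effect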
Settings: A549 ARE-Fluc reporter, 18-24 h; Potency: luciferase luminescence; viability change: measured here: cytotoxicity max response; luciferase luminescence, at 46.1 µM (top of the series); activity change, negative = inhibition: at the top concentration
From the text: NIH Molecular Libraries Probe Production Network [MLPCN] NIH Chemical Genomics Center [NCGC] MLPCN Grant: R03-MH092170-01 Assay Provider: Shyam Biswal, Johns Hopkins University Assay Overview: Nrf2 is a transcription factor that maintains cellular redox homoestasis and protects cells from xenobiotics. Nrf2 binds to the antioxidant response element (ARE) to induce gene expression of a broad spectrum of genes that encode for antioxidants. […] Finding a small molecule that act as an inhibitor of Nrf2 function would represent a novel therapeutic target that could lead to improvement in survival of patients undergoing chemo- and/or radio- therapy. 1. Shibata, T., et al., Genetic Alteration of Keap1 Confers Constitutive Nrf2 Activation and Resistance to Chemotherapy in Gallbladder Cancer. Gastroenterology, 2008. 2. Sjoblom, T., et al., The consensus coding sequences of human breast and colorectal cancers. Science, 2006. 314(5797): p. 268-74.
Assay Protocol Summary: A concentration-response assay was performed with A549 ARE_Fluc cells which are suspended in 5% FBS OPTI-MEM. Five uL were dispensed into 1536-well white TC-treated plate using the Kalypsys dispenser to achieve a density of 5000 cells/well in all columns except column 1. The plate is incubated at 37deg C at 5% CO2 for 2 hours before 23 nL of compounds are added with the Kalypsys pin tool equipped with a 1,536-pin array containing 10-nL slotted pins (FP1S10, 0.457-mm diameter, 50.8 mm long; V&P Scientific). The control compounds Budesonide and Staurosporine are both added at a concentration of 2mM and Budesonide is also added as a 1:10 titration, starting at 200uM, to achieve dose-response. After an 18-24 hour incubation at 37deg C at 5% CO2, 5ul of medium is added to column 1. Afterwards 1ul of 5x of CellTiter-Fluor (Promega) is added to every well. The plate is then incubated at 37deg C at 5% CO2 for 30 minutes before they are read on the ViewLux (Perkin Elmer) for a fluorescent read Ex=405(10)/Em=525(10) for a 3 second exposure, 2x binning, and high gain. Then 3 uL of 3x BugLite is dispensed into all wells and the plate is incubated at ambient room temperature for 15 minutes. Afterwards another ViewLux read is performed using the clear filter to get a luminescent read with the settings of 40 second exposure, 2x binning, and high gain. Cytotoxicity is assessed through the first fluorescent read and then biochemical activity against Nrf2 is measured in the luminescent read.
Potency means the concentration at half of the fitted maximal effect.

SMILES | viability change [%] | activity change, negative = inhibition | Potency
CCN(CC)CC#CCOC(=O)C(O)(c1ccccc1)C1CCCCC1 (centres undefined) | -11.3 | 1.4% (inactive) | –
N[C@@H](Cc1ccc(O)c(O)c1)C(=O)O | -3.54 | 1.82% (inactive) | –
NC(=O)c1cccc(N)c1 | 9.41 | -11.9% (inactive) | –
CC(C)NCC(O)c1ccc(NS(C)(=O)=O)cc1 (centres undefined) | -6.97 | 4.51% (inactive) | –
OCc1ccc(-c2nn(Cc3ccccc3)c3ccccc23)o1 | 4.14 | -9.55% (inactive) | –
CCN1CCCC1CNC(=O)c1cc(S(N)(=O)=O)ccc1OC (centres undefined) | 7.94 | -12% (inactive) | –
CC1CC2C3CCC4=CC(=O)C=C[C@]4(C)[C@@]3(F)[C@@H](O)C[C@]2(C)[C@@]1(O)C(=O)CO (some centres undefined) | -3.14 | – | 13 nM (active)
CCN(CC)CCn1c(=O)c(Cc2ccc(OC)cc2)nc2ccccc21 | -5.84 | -14.1% (inactive) | –
CC1=C(C(=O)O)N2C(=O)[C@@H](NC(=O)C(N)c3ccccc3)[C@H]2SC1 (some centres undefined) | 3.05 | 8.77% (inactive) | –
NC(=O)c1ccc2[nH]ccc2c1 | -7.5 | 12.2% (inactive) | –
O=C(O)C1CCCN(CCC=C(c2ccccc2)c2ccccc2)C1 (centres undefined) | -7.12 | 15.6% (inactive) | –
CCCCS(=N)(=O)CCC(N)C(=O)O (centres undefined) | 4.08 | 49.4% (inactive) | –
